Inconclusive results are not listed. The source made the active and inactive calls. Unless noted, the call rests on the fitted dose curve; in most records, active means well fitted curve in either direction with a large enough effect (not every such curve was filed as active); inconclusive means small, poorly fitted or top-dose-only effect, or another doubt; inactive means flat fitted curve, though single readings scatter.
Columns and labels:
[1] = target: Lysosomal acid glucosylceramidase (Homo sapiens) (UniProt P04062); assay: Glucocerebrosidase-p2 (AID 348; in the data active means potency below about 10 µM; further: potency means the concentration at half of the fitted maximal effect); details: purified GBA, blue fluorogenic substrate, 40 min
Chain of Lysosomal acid glucosylceramidase (Homo sapiens) (P04062 whole entry, looked up): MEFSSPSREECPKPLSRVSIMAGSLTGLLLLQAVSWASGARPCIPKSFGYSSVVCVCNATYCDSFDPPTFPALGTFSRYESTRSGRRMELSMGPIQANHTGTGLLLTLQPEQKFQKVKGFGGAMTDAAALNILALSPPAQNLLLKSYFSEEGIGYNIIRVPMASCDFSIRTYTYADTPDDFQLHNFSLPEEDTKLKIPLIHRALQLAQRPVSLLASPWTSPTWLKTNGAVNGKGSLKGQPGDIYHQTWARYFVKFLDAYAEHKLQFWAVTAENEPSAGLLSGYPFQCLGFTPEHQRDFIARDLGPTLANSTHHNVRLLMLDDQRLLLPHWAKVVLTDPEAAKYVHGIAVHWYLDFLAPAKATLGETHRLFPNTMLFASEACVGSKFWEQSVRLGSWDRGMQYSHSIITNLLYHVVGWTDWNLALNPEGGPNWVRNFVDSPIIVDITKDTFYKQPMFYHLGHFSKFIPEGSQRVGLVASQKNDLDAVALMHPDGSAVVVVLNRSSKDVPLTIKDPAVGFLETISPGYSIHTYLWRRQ
In short: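 Normal human glucocerebrosidase (0.2 nM) with blue fluorogenic substrate (80 uM final) in citrate/phosphate pH 5.9 with 10mM sodium taurocholate, 0.01% tween-20; 40 min RT, NaOH/glycine stop; fluorescence Ex 365/Em 440; AC50 from a titration from 0.6 nM upwards.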

[2] = AP1 Signaling Pathway (AID 357); details: ME-180 AP-1-bla reporter, EGF-induced, beta-lactamase ratio, 5 h; at 7.69 µM (top of the series) unless noted; further: on the % scale 0 is the no-effect control and ±100 the full control effect
In short: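 ME-180 cells with beta-lactamase reporter under AP-1 response element, stimulated with EC50 EGF; compounds tested in titration series, 5 h at 37 °C. CCF4 substrate added 2.5 h at room temperature; 460/530 nm emission ratio gave %activity and AC50.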

[3] = target: Cytochrome P450 1A2 (Homo sapiens) (UniProt P05177); assay: p450-cyp1a2 (AID 410; calls by dose curve; further: potency means the concentration at half of the fitted maximal effect;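 on activity change, negative = inhibition: -100% = full effect of reference inhibitor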); details: recombinant CYP1A2, luciferin-ME demethylation, luminescence; series mostly up to 57 µM
Chain of Cytochrome P450 1A2 (Homo sapiens) (P05177 whole entry, looked up): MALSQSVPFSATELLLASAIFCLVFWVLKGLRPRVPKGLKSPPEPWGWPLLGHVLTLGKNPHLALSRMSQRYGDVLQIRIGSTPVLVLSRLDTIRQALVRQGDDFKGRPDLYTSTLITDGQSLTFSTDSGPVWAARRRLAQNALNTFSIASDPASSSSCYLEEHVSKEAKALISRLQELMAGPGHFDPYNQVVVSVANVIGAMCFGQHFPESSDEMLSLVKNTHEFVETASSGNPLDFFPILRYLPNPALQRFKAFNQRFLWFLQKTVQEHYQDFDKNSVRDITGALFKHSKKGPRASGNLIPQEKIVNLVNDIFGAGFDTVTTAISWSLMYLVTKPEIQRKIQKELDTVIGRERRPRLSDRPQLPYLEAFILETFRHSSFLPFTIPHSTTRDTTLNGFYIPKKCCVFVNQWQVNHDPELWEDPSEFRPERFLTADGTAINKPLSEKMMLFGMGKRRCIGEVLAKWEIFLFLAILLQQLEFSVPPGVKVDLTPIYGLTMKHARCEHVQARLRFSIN
In short: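 20nM CYP1A2, 100uM Luciferin-ME (=Km), 100mM KPO4; cpd 10 min RT; +NADPH regen, 60 min RT; stop/detect 20 min; luminescence. Normalized to furafylline 57 uM = full inhibition.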

[4] = NFAT Signaling Pathway (AID 444); details: Jurkat NFAT-bla M1, carbachol, beta-lactamase ratio, 5 h; at 7.69 µM (top of the series) unless noted;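 further: carbachol stimulus at about its EC50 of 1 µM final; on the % scale 0 is the no-effect control and ±100 the full control effect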
In short: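 Jurkat cells carrying an NFAT-driven β-lactamase reporter and co-transfected muscarinic M1 receptor were treated with compound plus carbachol (1 uM final, an EC50 level) for 5 h at 37 °C. CCF4 loading followed for 1 h at RT; 460/530 nm ratio gave %activity.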

[5] = Stat Signaling Pathway (AID 446); details: ME-180 SIE beta-lactamase reporter, IL-6 stimulated, 5 h; at 7.69 µM (top of the series) unless noted;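 further: ME-180 cervical cancer cells given 40 pM IL-6 alongside compound; SIE-controlled beta-lactamase reporter measured as 460/530 nm FRET emission ratio; on the % scale 0 is the no-effect control and ±100 the full control effect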
In short: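 Compound effects on IL-6-induced STAT reporter activity were measured in ME-180 cells. After overnight culture, cells were co-treated with 40 pM IL-6 for 5 hrs before beta-lactamase substrate loading at room temperature.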

[6] = target: Glucocorticoid receptor (Homo sapiens) (UniProt P04150); assay: GR-GFP Redistribution (AID 450;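 active means compounds whose dose series gives a full or clear partial fitted curve of increased nuclear translocation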; further: potency means the concentration at half of the fitted maximal effect); details: U2OS GR-GFP nuclear translocation, laser cytometry, 2 h
Chain of Glucocorticoid receptor (Homo sapiens) (P04150 whole entry, looked up, the tested form may be a part): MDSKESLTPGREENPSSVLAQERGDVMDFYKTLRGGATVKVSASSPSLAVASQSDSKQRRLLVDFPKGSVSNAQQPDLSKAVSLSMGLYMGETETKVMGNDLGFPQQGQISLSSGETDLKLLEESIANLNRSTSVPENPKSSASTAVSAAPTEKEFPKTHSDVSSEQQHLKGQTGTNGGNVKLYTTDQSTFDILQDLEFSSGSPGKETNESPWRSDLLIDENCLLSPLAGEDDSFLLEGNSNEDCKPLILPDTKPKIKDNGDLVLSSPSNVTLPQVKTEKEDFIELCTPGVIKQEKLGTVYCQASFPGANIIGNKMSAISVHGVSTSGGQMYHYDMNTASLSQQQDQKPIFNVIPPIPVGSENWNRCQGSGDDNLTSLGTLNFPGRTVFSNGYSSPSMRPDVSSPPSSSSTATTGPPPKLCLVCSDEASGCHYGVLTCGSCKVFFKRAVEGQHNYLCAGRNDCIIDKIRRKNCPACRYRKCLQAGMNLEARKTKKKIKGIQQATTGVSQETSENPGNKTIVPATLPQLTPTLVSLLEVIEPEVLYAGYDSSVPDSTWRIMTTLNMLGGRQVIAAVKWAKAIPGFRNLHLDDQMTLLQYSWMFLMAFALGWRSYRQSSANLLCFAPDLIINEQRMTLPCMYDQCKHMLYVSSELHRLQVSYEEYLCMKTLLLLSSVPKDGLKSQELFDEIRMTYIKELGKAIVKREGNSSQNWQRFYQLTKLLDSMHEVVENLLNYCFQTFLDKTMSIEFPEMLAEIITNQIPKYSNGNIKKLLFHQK

[7] = target: Glucocorticoid receptor (Homo sapiens) (UniProt P04150); assay: GR-EFC Redistribution (AID 451; calls by dose curve; further: potency means the concentration at half of the fitted maximal effect); details: CHO-K1 GR-EFC translocation, beta-gal luminescence, 2 h
In short: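 CHO-K1 cells stably expressing nuclear-localized β-gal enzyme acceptor and GR fused C-terminally to the enzyme donor fragment; ligand-driven nuclear translocation restores β-gal by complementation. Compounds titrated up to 46 uM final, 2 h at 37 °C; luminescence read.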

[8] = target: Mitogen-activated protein kinase 10 (Mus musculus) (UniProt Q61831); assay: JNK3 AlphaScreen Assay (AID 530); details: JNK3 lysate, c-Jun phosphorylation; series mostly up to 57.1 µM;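 further: kinase came from lysate of stimulated human HepG2 cells; signal reports phosphorylation of biotinylated GST-cJun 1-79 at Ser73 with 10 µM ATP; on the % scale 0 is the no-effect control and ±100 the full control effect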
In short: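 Biotinylated GST-cJun(1-79) served as substrate for JNK3 in HepG2 lysates stimulated with IL-1beta and TNF-alpha. ATP was 10 uM final, pH 7.6. Ser73 phosphorylation was quantified by AlphaScreen (680 nm excitation).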

[9] = target: 3',5'-cyclic-AMP phosphodiesterase 4B (Homo sapiens) (UniProt Q07343); assay: qHTS Assay for Inhibitors of PDE-IV (AID 607; active means well fitted activation curve with a large enough effect in the main read-out, with a control signal flat, not every such curve was filed as active; further: % of control where 0% means no effect); details: HEK293 ACTOne CNG channel cells, membrane potential fluorescence; series mostly up to 22.9 µM
Chain of 3',5'-cyclic-AMP phosphodiesterase 4B (Homo sapiens) (Q07343 whole entry, looked up): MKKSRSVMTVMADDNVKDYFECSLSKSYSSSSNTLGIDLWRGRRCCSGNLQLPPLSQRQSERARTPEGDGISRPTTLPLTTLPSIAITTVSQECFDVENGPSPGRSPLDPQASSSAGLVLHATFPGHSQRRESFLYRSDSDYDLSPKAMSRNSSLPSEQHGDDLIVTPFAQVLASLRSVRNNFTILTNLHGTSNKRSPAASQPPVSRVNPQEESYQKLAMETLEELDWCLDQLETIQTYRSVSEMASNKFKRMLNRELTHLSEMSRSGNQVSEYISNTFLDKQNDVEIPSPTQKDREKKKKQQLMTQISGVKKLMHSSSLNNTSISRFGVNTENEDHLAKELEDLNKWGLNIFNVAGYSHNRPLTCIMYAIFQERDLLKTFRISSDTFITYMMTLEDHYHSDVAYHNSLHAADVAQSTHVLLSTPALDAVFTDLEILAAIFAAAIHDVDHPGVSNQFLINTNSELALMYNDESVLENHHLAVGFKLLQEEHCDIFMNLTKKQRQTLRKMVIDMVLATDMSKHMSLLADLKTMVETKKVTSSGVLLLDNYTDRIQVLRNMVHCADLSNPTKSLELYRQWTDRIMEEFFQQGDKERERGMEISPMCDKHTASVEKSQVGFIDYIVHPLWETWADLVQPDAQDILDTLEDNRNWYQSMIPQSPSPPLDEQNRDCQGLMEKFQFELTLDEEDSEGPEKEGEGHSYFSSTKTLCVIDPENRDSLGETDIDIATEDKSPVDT
In short: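 ACTOne HEK293 cells carry a modified cAMP-gated CNG channel and express endogenous PDE4; plated 1000 cells/well, compounds up to 22.9 uM final. Membrane-potential dye fluorescence (ex 535/em 590) was read; parental cells received 10 uM forskolin + 100 uM RO 20-1724.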

[10] = target: Cytochrome P450 3A4 (Homo sapiens) (UniProt P08684); assay: qHTS Assay for Activators of Cytochrome P450 3A4 (AID 885; active means well fitted curve in the direction sought with a large enough effect; an effect the other way counts as inactive or inconclusive; further: nearly all actives have a fitted effect of over 65% in size); details: recombinant CYP3A4, Luciferin-PPXE luminescence, 60 min; series mostly up to 57.1 µM
Chain of Cytochrome P450 3A4 (Homo sapiens) (P08684 whole entry, looked up): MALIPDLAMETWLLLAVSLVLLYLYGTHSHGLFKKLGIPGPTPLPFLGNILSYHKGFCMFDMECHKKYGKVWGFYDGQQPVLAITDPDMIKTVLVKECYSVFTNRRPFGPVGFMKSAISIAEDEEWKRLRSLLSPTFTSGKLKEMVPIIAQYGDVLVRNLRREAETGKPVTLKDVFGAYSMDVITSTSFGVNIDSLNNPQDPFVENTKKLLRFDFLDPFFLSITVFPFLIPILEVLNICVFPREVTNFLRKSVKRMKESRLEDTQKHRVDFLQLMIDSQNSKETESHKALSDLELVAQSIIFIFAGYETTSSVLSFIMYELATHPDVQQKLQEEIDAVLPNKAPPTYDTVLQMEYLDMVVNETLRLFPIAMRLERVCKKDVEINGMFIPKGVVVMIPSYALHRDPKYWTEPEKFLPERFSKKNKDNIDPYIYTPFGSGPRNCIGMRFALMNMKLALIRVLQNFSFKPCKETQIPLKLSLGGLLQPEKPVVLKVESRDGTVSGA
In short: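 CYP3A4 activity: Luciferin-PPXE O-dealkylation, 25uM substrate, 200mM KPO4, RT throughout. Read-out is luciferase luminescence; higher values reflect activation.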

[11] = qHTS Assay for Identification of Small Molecule Agonists for Hypoxia Response Element Signaling Pathway (AID 914; active means well fitted activation curve with a large enough effect in the signal ratio, with a control signal flat, not every such curve was filed as active; the % refers to the signal ratio; further: % of control where 0% means no effect); details: ME-180 (cervical carcinoma) HRE-bla reporter, beta-lactamase ratio, CoCl2, 17 h; activation: stronger effect = higher value
In short: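 HRE-bla ME-180 cells with beta-lactamase reporter under hypoxia response element, compounds with EC50 CoCl2 for 17 hours at 37 C. CCF4 substrate, 460nm/530nm emission ratio gave %Activity; AC50 from titration series.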

[12] = qHTS Assay for Lipid Storage Modulators (AID 1519; calls by dose curve); details: Drosophila S3 cells, BODIPY lipid droplet/cell ratio, laser cytometry, cells loaded with oleic acid; for activity change, negative = inhibition: at 57.5 µM (top of the series)
In short: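 Cells seeded at 5,000 per well were treated with compounds over a concentration series and loaded with oleic acid (400 uM, as added). Lipid droplet fluorescence (488 nm excitation, 500-530 nm channel) was read by laser-scanning cytometry and normalized to 20 uM Triacsin C.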

[13] = Primary qHTS for small molecule stabilizers of the endoplasmic reticulum resident proteome: Secreted ER Calcium Modulated Protein (SERCaMP) assay (AID 1508630; active means well fitted curve in the direction sought with a large enough effect; an effect the other way counts as inactive or inconclusive; further: on the % scale 0 is the no-effect control and ±100 the full control effect); details: SH-SY5Y GLuc-SERCaMP (Gaussia luciferase released on ER calcium loss) secretion, thapsigargin, luminescence; series mostly up to 38.4 µM
In short: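 The SH-SY5Y reporter protocol was run at 3 concentrations up to 38.3 uM (primary) or 11 concentrations (follow-up): 16 h compound, 100 nM thapsigargin for 4 h, then extracellular luciferase luminescence.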

[14] = target: Cytochrome P450 2C9 (Homo sapiens) (UniProt P11712); assay: qHTS Assay for Inhibitors and Substrates of Cytochrome P450 2C9 (AID 883; active means well fitted curve in the direction sought with a large enough effect; an effect the other way counts as inactive or inconclusive; further: potency means the concentration at half of the fitted maximal effect; nearly all actives have a fitted effect of over 60% in size); details: recombinant CYP2C9, luciferin-H luminescence, 60 min; series mostly up to 57.1 µM
Chain of Cytochrome P450 2C9 (Homo sapiens) (P11712 whole entry, looked up): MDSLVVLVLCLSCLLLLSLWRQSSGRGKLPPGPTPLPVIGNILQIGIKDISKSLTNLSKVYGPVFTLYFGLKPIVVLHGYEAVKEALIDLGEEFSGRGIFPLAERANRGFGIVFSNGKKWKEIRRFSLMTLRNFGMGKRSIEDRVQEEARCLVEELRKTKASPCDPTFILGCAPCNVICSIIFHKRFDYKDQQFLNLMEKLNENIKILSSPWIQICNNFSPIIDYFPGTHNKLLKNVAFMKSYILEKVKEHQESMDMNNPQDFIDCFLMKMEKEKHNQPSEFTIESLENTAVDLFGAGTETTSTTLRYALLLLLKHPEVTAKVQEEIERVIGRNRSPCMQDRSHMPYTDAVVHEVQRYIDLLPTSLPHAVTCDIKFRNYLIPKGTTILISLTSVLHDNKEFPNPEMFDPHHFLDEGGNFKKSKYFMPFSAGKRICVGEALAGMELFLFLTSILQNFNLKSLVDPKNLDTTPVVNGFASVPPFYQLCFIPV
In short: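 A luminogenic readout tracked human CYP2C9 (10nM) converting deoxyluciferin (100uM, at KM) in 25mM KPO4 during 60 min at 37C with regenerated NADPH. Values normalized to 57uM sulphaphenazole as complete inhibition.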

[15] = target: Cytochrome P450 3A4 (Homo sapiens) (UniProt P08684); assay: qHTS Assay for Inhibitors and Substrates of Cytochrome P450 3A4 (AID 884; active means well fitted curve in the direction sought with a large enough effect; an effect the other way counts as inactive or inconclusive; further: potency means the concentration at half of the fitted maximal effect; nearly all actives have a fitted effect of over 50% in size); details: recombinant CYP3A4, Luciferin-PPXE luminescence; series mostly up to 57.1 µM
In short: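 Luminescent readout of luciferin produced by CYP3A4 (20 nM) dealkylation of Luciferin-PPXE, 25 uM (its KM). NADPH-driven reaction ran 60 min at RT after 10 min compound preincubation; data scaled to 57 uM ketoconazole as 100% inhibition.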

[16] = target: Cytochrome P450 2C19 (Homo sapiens) (UniProt P33261); assay: qHTS Assay for Inhibitors and Substrates of Cytochrome P450 2C19 (AID 899; active means well fitted curve in the direction sought with a large enough effect; an effect the other way counts as inactive or inconclusive; further: potency means the concentration at half of the fitted maximal effect; nearly all actives have a fitted effect of over 60% in size); details: recombinant CYP2C19, luciferin-H EGE luminescence; series mostly up to 57.1 µM
Chain of Cytochrome P450 2C19 (Homo sapiens) (P33261 whole entry, looked up): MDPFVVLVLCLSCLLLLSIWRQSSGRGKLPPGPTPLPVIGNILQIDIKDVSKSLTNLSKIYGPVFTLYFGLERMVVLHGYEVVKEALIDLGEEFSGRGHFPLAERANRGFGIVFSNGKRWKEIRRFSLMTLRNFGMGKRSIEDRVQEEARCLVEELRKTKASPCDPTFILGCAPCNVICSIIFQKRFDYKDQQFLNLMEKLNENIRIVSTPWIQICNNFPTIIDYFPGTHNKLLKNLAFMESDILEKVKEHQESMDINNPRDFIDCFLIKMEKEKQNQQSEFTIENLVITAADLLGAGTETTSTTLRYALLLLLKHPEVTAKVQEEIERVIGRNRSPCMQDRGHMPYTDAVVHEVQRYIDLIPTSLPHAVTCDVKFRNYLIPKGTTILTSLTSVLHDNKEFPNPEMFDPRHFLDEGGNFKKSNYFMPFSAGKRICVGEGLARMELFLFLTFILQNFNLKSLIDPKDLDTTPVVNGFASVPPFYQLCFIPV
In short: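 NADPH-dependent conversion of Luciferin-H EGE (10uM, at KM) by 5nM enzyme in 50mM KPO4, 60 min at 37C following 10 min compound preincubation. Stopped with luciferin detection buffer; luminescence read after 20 min.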

[17] = Confirmation and Secondary Assay for Modulators of Hemoglobin Beta Chain Splicing at IVS2 654 locus (AID 910; active means well fitted curve in the direction sought with a large enough effect; an effect the other way counts as inactive or inconclusive; further: % of control where 0% means no effect); details: HeLa EGFP-654 splicing reporter, GFP fluorescence, 48 h; series mostly up to 38.3 µM
In short: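 HeLa cells stably carrying EGFP interrupted by mutant beta-globin IVS2-654 intron (CMV-driven) were treated with compound for 2 days at 37C; corrected splicing was scored as total peak GFP intensity per well (488 nm excitation, 500-520 nm emission).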

[18] = Confirmation and Secondary Assay for Modulators of Hemoglobin Beta Chain Splicing at IVS2 705 locus (AID 930; active means well fitted curve in the direction sought with a large enough effect; an effect the other way counts as inactive or inconclusive;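 further: HeLa cells stably expressing the EGFP-705 splicing reporter; GFP fluorescence per well restored by corrected splicing of the IVS2-705 intron in EGFP; % of control where 0% means no effect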); details: HeLa EGFP-705 splicing reporter, GFP fluorescence, 48 h; series mostly up to 38.3 µM
In short: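 HeLa cells stably carrying EGFP interrupted by mutant beta-globin intron 2 (IVS2-705) treated 2 days at 37C with compound; 500 nM antisense PNA as control. Correct splicing read as total peak GFP intensity per well by laser-scanning cytometry.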

[19] = measured here: cell count channel max response
[20] = measured here: lipid channel max response

Row | Structure (SMILES) | Potency [1] | activity change, negative = inhibition [2] | Potency [3] | activity change, negative = inhibition [4] | activity, negative = inhibition [5] | Potency [6] | Potency [7] | outcome [8] | Potency [9] | Potency [10] | activation [11] | activity change, negative = inhibition [12] | max response [12, 19] [%] | max response [12, 20] [%] | Potency [13] | Potency [14] | Potency [15] | Potency [16] | outcome [17] | outcome [18]
1 | COc1ncc2nc(-c3cccc(C#N)c3)c(=O)n(CCC#N)c2n1 | > 11.4 µM (inactive) | -2.26% (inactive) | 20 µM (active) | -6.7% (inactive) | -3.36% (inactive) | > 9.22 µM (inactive) | > 46 µM (inactive) | inactive | inactive | inactive | -3.76% (inactive) | 3.8% (inactive) | 14.2 | 20.3 | inactive | – | – | – | – | –
2 | COc1ccccc1CCn1c(=O)c(-c2cc(F)cc(F)c2)nc2cncnc21 | > 11.4 µM (inactive) | -3.28% (inactive) | 1.58 µM (active) | -7.47% (inactive) | 13% (inactive) | > 9.22 µM (inactive) | > 46 µM (inactive) | inactive | – | inactive | – | 6.22% (inactive) | -2.09 | 2.22 | inactive | 1.58 µM (active) | 0.398 µM (active) | 1.58 µM (active) | – | –
3 | Cc1cccc(CNc2ccnc(-c3ccoc3)n2)c1 | > 11.4 µM (inactive) | 0.94% (inactive) | 2 µM (active) | 0.371% (inactive) | 6.16% (inactive) | > 46 µM (inactive) | > 46 µM (inactive) | inactive | inactive | inactive | – | 6.91% (inactive) | 1.7 | 4.61 | inactive | – | – | – | inactive | inactive
4 | CC(C)NC(=O)N1CC[C@@]2(CCCN(S(C)(=O)=O)C2)C1 | > 11.4 µM (inactive) | -5.61% (inactive) | inactive | 0.961% (inactive) | -2.56% (inactive) | – | > 46 µM (inactive) | inactive | – | – | – | 0.109% (inactive) | 4.25 | 3.89 | inactive | – | – | – | – | –
5 | COCC(=O)N1CCC2(CC1)CN(C(=O)Nc1ccc(OC)cc1)C2 | > 11.4 µM (inactive) | -2.15% (inactive) | inactive | 21.1% (inactive) | 2.17% (inactive) | – | > 46 µM (inactive) | inactive | inactive | – | – | 3.11% (inactive) | 23 | 29.3 | inactive | – | – | – | – | –
6 | O=C(Nc1cccc(F)c1)N1CCC2(CC1)CCN(C(=O)c1cnccn1)CC2 | > 11.4 µM (inactive) | -10.4% (inactive) | inactive | 20.5% (inactive) | -10.8% (inactive) | – | > 46 µM (inactive) | inactive | inactive | – | – | 3.08% (inactive) | 11.7 | 15.9 | inactive | – | – | – | – | –
7 | O=C(c1csnn1)N1CCC2(CCCN(Cc3cc(C(F)(F)F)cc(C(F)(F)F)c3)C2)CC1 | > 11.4 µM (inactive) | 10.6% (inactive) | 12.6 µM (active) | 10.5% (inactive) | 3.73% (inactive) | – | > 46 µM (inactive) | inactive | inactive | – | – | -5.5% (inactive) | 21.4 | 17.2 | inactive | – | – | – | – | –
